# Compound activity from PubChem.
# Compounds with a hit are over-represented: about 9.5% of the library has one in this group of screens.
# HPGD block – HPGD (human) dehydrogenase inhibition. P15428. purified HPGD, NADH fluorescence kinetic, PGE2 substrate. Potency, µM, for inactives: at the highest dose activity change, negative = inhibition, hits mostly inhibitors. actives 4.3% (n = 150,000); active = well fitted inhibition curve with a large enough effect, not every such curve was filed as active; inconclusive = small, poorly fitted or top-dose-only effect, or another doubt; inactive = no such curve, though single readings can be large or run the other way
#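 NADH formation kinetics: reaction with 30 uM PGE2 and 1 mM NAD+ (final), 20 nM enzyme, Tris-HCl pH 8 with Tween 20, after 15 min compound preincubation at room temperature. Fluorescence change, last versus first of five reads.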
# Tau fibril FP – tau fibrillization inhibition (FP); Potency, µM (top dose mostly 57.7 µM), for inactives: at the highest dose activity, negative = inhibition, most hits filed as inhibitors; actives 0.39% (n = 280,000); K18 P301L tau heparin fibrillization, Alexa594 FP, 6 h; also: nearly all actives have a fitted effect of over 55% in size
# Target sequence (P10636 561-689 P618L limits assumed): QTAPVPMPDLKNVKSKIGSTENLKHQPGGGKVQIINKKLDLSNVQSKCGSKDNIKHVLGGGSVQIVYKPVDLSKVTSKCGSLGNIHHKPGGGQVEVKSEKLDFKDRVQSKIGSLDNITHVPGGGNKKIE
#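 Human tau K18 […] P301L fragment, 15 uM unlabeled plus 0.24 uM Alexa 594-labeled tau (final), with compound and 20 uM heparin in 100 mM sodium acetate pH 7; 6 hr at 37 C, then Alexa 594 FP read.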
# NPSR antag – blocks cAMP signaling of the human neuropeptide S receptor. Q6W5P4. CHO-NPSR cells, cAMP TR-FRET, antagonist mode. Potency, µM (doses to about 38.3 µM), for inactives: at the highest dose activity change, negative = inhibition, hits mostly inhibitors. actives 1% (n = 220,000). AID 1461; also: nearly all actives have a fitted effect of over 50% in size
# Target sequence (Q6W5P4 whole entry, looked up): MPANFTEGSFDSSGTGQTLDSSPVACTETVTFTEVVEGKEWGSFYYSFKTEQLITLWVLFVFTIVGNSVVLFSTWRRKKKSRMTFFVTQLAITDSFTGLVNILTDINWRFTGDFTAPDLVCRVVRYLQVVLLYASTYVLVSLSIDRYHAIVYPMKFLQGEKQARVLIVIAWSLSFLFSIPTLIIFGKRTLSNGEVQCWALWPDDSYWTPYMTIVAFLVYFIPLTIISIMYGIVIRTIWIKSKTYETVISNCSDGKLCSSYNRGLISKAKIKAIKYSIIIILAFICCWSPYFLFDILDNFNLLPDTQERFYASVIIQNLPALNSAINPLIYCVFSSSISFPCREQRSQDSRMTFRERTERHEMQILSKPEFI
# Tau ThT inhib – tau fibrillization inhibition (ThT binding); P10636; recombinant tau K18 P301L, heparin-induced fibrillization, ThT fluorescence; Potency, µM (highest dose often 57.4 µM), for the others: at the top dose activity, negative = inhibition, most hits filed as inhibitors; actives 2.1% (n = 270,000); AID 1460; also: nearly all actives have a fitted effect of over 55% in size
#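 Fibril formation assay: tau K18 P301L at 15 uM with trace Alexa 594 label, heparin inducer 20 uM, pH 7 sodium acetate buffer, 37 C for 6 hr; endpoint ThT signal.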
# ALDH1A1 block – ALDH1A1 (human) enzyme inhibition. P00352. Purified ALDH1A1, NADH fluorescence, propionaldehyde substrate. Potency, µM (doses to about 75.3 µM), without a hit: top-dose activity, negative = inhibition, actives largely listed as inhibitors. actives 7.3% (n = 220,000). AID 1030; active = well fitted inhibition curve with a large enough effect, not every such curve was filed as active; inconclusive = small, poorly fitted or top-dose-only effect, or another doubt; inactive = no such curve, though single readings can be large or run the other way;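 also: plate controls were no enzyme wells and a reference inhibitor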
# Tau fluor counter – counter-screen for tau fibril formation inhibitors; tau K18 P301L (four-repeat tau fragment) Alexa594 fluorescence, heparin fibrillization; Potency, µM (top dose mostly 57.7 µM), for the others: top-dose activity change, negative = decrease; actives 0.93% (n = 280,000); AID 1463; also: nearly all actives have a fitted effect of over 55% in size
#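 Human K18 P301L tau (15 uM unlabeled plus 0.24 uM Alexa 594-labeled, final) in 100 mM sodium acetate pH 7 was mixed with compound and 20 uM heparin and incubated 6 hr at 37 C.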
# * marks the source's active call; other numbers are inactive results; ? = inconclusive; nt = no result shown; [ ] = dose if it differs, or a comment. Unless noted, calls follow the shape of the dose curve; as a rule, active = well fitted curve in the direction sought with a large enough effect; inconclusive = small, poorly fitted or top-dose-only effect, or another doubt; inactive = no such curve, though single readings can be large; an effect the other way counts as inactive or inconclusive. Unless noted, % is scaled to controls: 0 for no effect and ±100 for the full control effect; potency is read from the fitted curve at half-maximal effect.
SMILES,HPGD block,Tau fibril FP,NPSR antag,Tau ThT inhib,ALDH1A1 block,Tau fluor counter
COc1ccc(N2C(=O)CCC2(C#N)c2ccc(Br)cc2)cc1 (centres undefined),-3%,1%,-24%[46.1 µM],-13%,3%,-14%
CCC(=O)N1CCN(c2nc(C)nc3sc(C)c(C)c23)CC1,?,0%,-9%[46.1 µM],-9%,0%,-4%
Cc1[nH]c(C)c(Cl)c(=O)c1Cl,2%,-3%,nt,-4%,-3%,-7%
Cc1cc(C)nc(SCC(=O)Nc2ccc(S(=O)(=O)Nc3onc(C)c3C)cc2)n1,-5%,-1%,18%[46.1 µM],-7%,26%,-3%
COC(=O)[C@@]1(Cc2ccc(F)cc2)[C@H]2c3cc(C(=O)N4CCCC4)n(Cc4ccccn4)c3C[C@H]2CN1C(=O)c1ccccc1,-8%,-2%,nt,-16%,7%,-2%
Cc1cc(C(F)F)n2ncc(C(=O)N3CCCCC3)c2n1,11µM*,0%,-4%[46.1 µM],4%,0%,5%
Cc1ccc(C(=O)NC(=S)Nc2ccccc2C(F)(F)F)c(C)c1,-15%,-12%,-9%,-10%,13µM*,-19%
O=C(CN1CCN(CC(=O)Nc2ccccc2Cl)CC1)Nc1ccc2c(c1)OCCO2,-8%,7%,-15%[46.1 µM],-15%,7.9µM*,-14%
COc1ccc(-n2nc3cc(C)c(N)c(Br)c3n2)cc1,?,?,-14%[46.1 µM],14µM*,?,?
COc1ccccc1N(C)S(=O)(=O)c1ccc(C(=O)NCC(C)C)cc1,25µM*,0%,-11%[46.1 µM],-6%,-1%,-9%
COc1ccc(C/C(C)=N/NC(=O)c2ccc(Cl)cc2)cc1,nt,-5%,-2%,?,7.1µM*,-9%
CCCCCCCCCCCCCCCC[n+]1ccc(/C=N/O)cc1,-2%,14%,5µM*,?,-6%,8%
Cn1c(N=Nc2ccc(N3CCOCC3)cc2)[n+](C)c2ccccc21,nt,14µM*,7.9µM*,1µM*,-12%,4µM*[quencher]
Cc1ccc(S(=O)(=O)N2CCOCC2)cc1NC(=O)CN1CCN(c2ccc(O)cc2)CC1,5%,1%,-2%,?,?,-9%
N#CC(C#N)=Cc1ccc(NC(=O)c2ccc(Br)cc2)cc1,nt,?,-33%,?,nt,-24%
O=[N+]([O-])c1cc(Cl)cc(/C=N\Nc2ccccn2)c1O,-17%,-12%,0%[46.1 µM],8.9µM*,1%,18µM*[quencher]
CCCSc1nnc(NC(=O)Nc2ccccc2OC)s1,nt,?,-19%,-3%,nt,?
O=C(/C=C/c1cccc(Cl)c1)c1nc2ccccc2[nH]1,?,5%,-23%[46.1 µM],5%,2.2µM*,4%
COc1cc(CCC(=O)NCc2ccc3c(c2)CCN3C(=O)c2ccccc2)cc(OC)c1OC,nt,-2%,nt,0%,nt,6%
COCCNC(=O)c1cnc2sc(N3CCC(C)CC3)nn2c1=O,nt,-3%,nt,1%,nt,-6%
Cc1ccc(C(=O)Nn2c(O)c(C=C3N=c4ccccc4=N3)sc2=S)cc1,-17%,-14%,?,?,-6%,?
Cc1c(-n2c(O)c(C3=c4ccccc4=NC3=O)sc2=S)c(=O)n(-c2ccccc2)n1C,nt,-10%,-3%,?,7.9µM*,-18%
CC(/C=N/NC(=O)c1nn(C)c(C)c1Br)=C\c1ccccc1,-16%,1%,-10%,?,-2%,-9%
CCC(=O)Nc1cccc(NC(=S)NC(=O)c2ccccc2)c1,-7%,1%,5%,1%,?,9%
CCn1c2ccccc2c2nnc(SCC(=O)NCCOC)nc21,16µM*,0%,5%[46.1 µM],-8%,-3%,-4%
SMILES,HPGD block,Tau fibril FP,NPSR antag,Tau ThT inhib,ALDH1A1 block,Tau fluor counter
CCOC(=O)c1c(NC(=S)Nc2cc([N+](=O)[O-])ccc2OC)sc2c1CCCCC2,-27%,5%,-25%,?,?,?
COC(=O)CNC(=O)C1(C)C=CC2(CCCCC2)N1C(=O)OC (centres undefined),-18%,-14%,nt,4%,3%,-4%
CCOC(=O)CSc1nc(C)c(C(C)=O)cc1C#N,22µM*,7%,1%[46.1 µM],1%,20%,3%
CCOC(=O)Nc1ccc(OCc2nnc3c4ccccc4c(C)nn23)cc1,nt,2%,8%,?,0%,-23%
COc1cccc(CS(=O)(=O)c2nnnn2-c2ccccc2)c1,-15%,-3%,nt,?,1µM*,-8%
C=CCSc1nnc2c(n1)[nH]c1c(C)cccc12,16µM*,4%,-6%[46.1 µM],-16%,?,-3%
CCN(CC)C(=O)CCCOc1ccc(Cl)cc1Cl,25µM*,5%,-2%[46.1 µM],-16%,-2%,-12%
O=C(O)[C@H]1CCCC[C@@H]1c1c2ccc(=O)c(O)c-2oc2c(O)c(O)ccc12,4.5µM*,nt,nt,nt,-9%[13.5 µM],nt
O=C(CCc1ccccc1)Nc1ccc2c(c1)OCCO2,-17%,2%,4%[46.1 µM],-10%,-8%,-16%
O=C1NC(=Nc2ccc(Cl)cc2)/C(=C/c2ccco2)S1,-12%,-4%,-4%,?,?,-28%
CCN(CC(=O)NCc1cccs1)c1ccc(S(=O)(=O)N2CCCC2)cn1,nt,-2%,3%,-1%,2.5µM*,-3%
COc1ccc2c(C=O)cn(C)c2c1,nt,6%,-18%,-10%,2.2µM*,-10%
COc1ccc(O)c(C(=O)c2cnn(C(=O)c3cc(C)oc3C)c2)c1,-15%,-4%,-6%[46.1 µM],?,3.5µM*,-5%
Cc1onc(-c2ccccc2)c1C(=O)OCC(=O)NCc1ccc(F)cc1,nt,-9%,2%,-1%,-4%,-14%
CCOC(=O)N1CCN(c2cc(N)c([N+](=O)[O-])cc2F)CC1,-1%,-4%,-13%[46.1 µM],4.5µM*,3%,-16%
CCn1c2ccccc2c2nnc(SCC(=O)NC3CCS(=O)(=O)C3)nc21 (centres undefined),32µM*,9%,20%,1%,-3%,4%
O=C(/C=C/c1c(F)cccc1Cl)NCc1ccco1,10µM*,2%,3%,-7%,?,0%
CC(C)c1ccc(NC(=O)c2ccc(F)c(S(=O)(=O)N3CCCC3)c2)cc1,nt,-11%,nt,?,nt,-9%
Cc1ccc(C(=O)CC2(O)C(=O)N(C)c3ccccc32)o1 (centres undefined),-27%,-2%,-15%[46.1 µM],-11%,25µM*,-12%
